Assay outcomes from PubChem.
UBC9 SUMO inh: inhibitors of in vitro SUMOylation cascade, primary screen, biochemical, HTRF, uHTS; SUMO-conjugating enzyme UBC9 (Homo sapiens), P63279; HTRF SUMOylation assay, SAE1/SAE2 + UBC9; inhibition, % at 35 µM; hit rate 0.36% among 290,000; in the data active means inhibition above about 50%, passing the limit was not always enough
PHOSPHO1 block: PubChem AID 1565; hit rate 1.1% among 290,000; Phosphoethanolamine/phosphocholine phosphatase (Homo sapiens), Q8TCT1; recombinant PHOSPHO1, absorbance phosphatase assay; inhibition, % at 13.3 µM; in the data active means inhibition above about 60%
NadD block: inhibitors of S. aureus NadD, primary screen, biochemical, colorimetric, uHTS | Nicotinate-nucleotide adenylyltransferase NadD (Staphylococcus aureus N315) | purified NadD enzyme, colorimetric absorbance read-out | inhibition, % at 20 µM | hit rate 0.78% among 360,000; in the data active means inhibition above about 26%
p-CIP stab down: p/CIP-EGFP fusion destabilizers, primary screen, fluorescence, F442A cells; AID 1984, 2009; hit rate 0.01% among 290,000; decrease of EGFP signal, % at 10 µM; 16 h;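 active means EGFP signal decrease of at least 30% at 10 µM or well 3 SD below plate mean, unless failing retest; inactive means the rest, including hits failing retest or dose response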
NadD inh conf: inhibitors of S. aureus NadD, confirmation, biochemical, colorimetric, single concentration; purified S. aureus NadD, colorimetric enzyme assay; inhibition, % at 20 µM; AID 624309, 2012; shares compounds with NadD block; hit rate 13% among 2,000; in the data active means inhibition mostly above about 42%, no sharp cut-off; inactive means mostly below about 42%
Starred values were filed as active, the others as inactive; . = no result shown. Hits are enriched below; roughly 1.8% of the tested compounds scored in any of these assays.

SMILES	UBC9 SUMO inh	PHOSPHO1 block	NadD block	p-CIP stab down	others
CC(C)C[C@@H](CN1CCC[C@H]1CN1C(=O)C(=O)NC[C@@H]1Cc1ccccc1)N1C[C@H](Cc2ccc(O)cc2)N(CC2CCCCCC2)C(=O)C1=O	.	.	40.5*	.	NadD inh conf=32.9
O=C(CSc1nc2nc3c(cc2c(=O)n1-c1ccccc1)CCCC3)Nc1cccc2ccccc12	-31.6	-6.2	41.0*	-15.6	NadD inh conf=18.9
Cc1sc(NC(=O)Cc2ccc3c(c2)OCO3)nc1-c1ccc2c(c1)CCN2C(=O)c1cccc(F)c1	-20.6	-49.1	33.7*	-3.2	NadD inh conf=19.7
O=C(NCc1ccccc1Cl)c1ccc2sc([C@@H]3O[C@H](CO)[C@H](O)[C@H](O)[C@H]3O)nc2c1	.	.	-0.2	.
CCOC(=O)c1ccc(NC(=O)c2nc[nH]c2C(=O)N(C)CCO)cc1	.	.	-1.1	.
Cc1noc(C)c1NC(=O)N(C)C[C@H]1OCc2cnnn2CCCC(=O)N([C@H](C)CO)C[C@@H]1C	.	.	1.5	.
CC(NC(=O)CN(C)CC(=O)Nc1cccc(F)c1)c1ccccc1 (centres undefined)	.	.	-1.0	.
Cc1noc(C)c1NC(=O)N(C)C[C@@H]1Oc2c(NC(=O)c3ccncc3)cccc2C(=O)N([C@H](C)CO)C[C@@H]1C	.	.	36.5*	.	NadD inh conf=57.4*
CCCCCCCCCC(=O)NNC(=O)c1c(O)c2ccccc2n(CCC)c1=O	-22.4	36.3	38.1*	-3.1	NadD inh conf=0.4
COc1ccc(/C=N/NC(=O)c2nn(-c3ccc(C)c(C)c3)c(=O)c3ccccc23)cc1	5.1	-6.1	20.8	-2.8
COc1cc2c(cc1NC(=O)CN1CCN(S(=O)(=O)c3ccc(C)cc3)CC1)oc1ccccc12	-2.9	-60.0	32.8*	-0.7	NadD inh conf=8.5
CC(=O)c1ccc(N2C(=O)C3C(C2=O)C(C(=O)c2ccc(Cl)cc2)N2CCCC32)cc1 (centres undefined)	26.1	-65.2	.	-8.1
CCCSC1=N/C(=C\C=C\c2ccco2)C(=O)S1	34.7	89.7*	39.9*	-9.7	NadD inh conf=23.8
CC(=O)c1cccc(CN2CCCC(C(=O)Nc3ccc(-c4ccco4)cc3)C2)c1 (centres undefined)	4.7	33.5	32.2*	-1.3	NadD inh conf=4.9
O=C(Nc1ccc2c(c1)OCO2)C1Cc2ccccc2CN1S(=O)(=O)c1cccs1 (centres undefined)	25.1	20.9	31.0*	-14.7	NadD inh conf=-1.5
C=CCC1CCCC(=O)N2CC[C@H](O)C12 (some centres undefined)	15.2	-18.5	3.3	0.1
CCS(=O)(=O)c1nc(S(=O)(=O)c2ccc(Cl)cc2)c(NCCN2CCOCC2)s1	4.8	45.3	5.9	-6.2
O=C(Nc1ccc(Cl)cc1)c1ccc2nsnc2c1	18.3	2.0	-8.9	11.0
CCc1nnc2c3cnn(-c4ccccc4)c3ncn12	-0.7	-5.7	8.8	5.6
CCc1c(C)nc(N)n2c(SCC(=O)Nc3ccccc3)nnc12	7.4	42.0	8.9	-6.9
Cc1ccc(-c2nnc(SCC(=O)O)n2N)cc1	18.5	24.5	1.8	-4.2
COc1ccc(-c2nc3ccccc3c(=O)n2NC(=S)N(C)C)cc1	-0.8	-38.1	1.1	-6.8
Cc1ccc(S(=O)(=O)c2cc3c(=O)n4ccccc4nc3n(Cc3ccco3)c2=N)cc1	.	0.2	43.3*	-8.7	NadD inh conf=25.6
CCN(CC)c1ccc(S(=O)(=O)Nc2cc(Cl)ccc2Cl)cc1NC(=S)NC(=O)C1CCCC1	32.2	-12.3	30.6*	-6.8	NadD inh conf=14.6
Clc1ccccc1-c1nnc2sc(-c3ccco3)nn12	2.3	41.2	3.9	-17.6
SMILES	UBC9 SUMO inh	PHOSPHO1 block	NadD block	p-CIP stab down	others
Cc1cccc(-n2nc(C(=O)Nc3ccccc3)n3c(=O)cc(-c4ccccc4)nc23)c1	8.9	1.0	30.1*	6.2	NadD inh conf=-9.0
Cc1ccc(C(O)c2ncc(-c3cccc4ccccc34)[nH]2)cc1F (centres undefined)	.	.	7.2	.
c1cnc2nc(-c3ccc4c(c3)OCO4)cn2c1	32.2	39.7	-2.8	-21.5
Cc1ccc(S(=O)(=O)NC(=O)NC(C)c2ccc(F)cc2)cc1 (centres undefined)	9.7	39.0	-1.3	-5.7
COc1cc(/C=C2/CCC/C(=C\c3cc(O)c(OC)c(Cl)c3)C2=O)cc(Cl)c1O	-6.3	-35.8	49.9*	3.1
O=C(O)CCN1C(=O)/C(=C\c2cccc(OCc3ccccc3)c2)SC1=S	14.7	14.6	7.4	-21.7
CNc1cncc(-c2cc(OC)c(OC)c(OC)c2)n1	.	.	3.5	.
COC(=O)c1cccc(CN2C(=O)SC(Nc3ccccc3)C2=O)c1 (centres undefined)	1.9	.	30.7*	-5.4	NadD inh conf=-5.7
CC(C)[C@H](N)c1nnc(SCC(=O)c2ccc(Cl)cc2)o1	1.7	82.1*	-6.5	11.9
O=C(Nc1ccccc1)c1nc[nH]c1C(=O)NCCN(CCNC(=O)c1[nH]cnc1C(=O)Nc1ccccc1)CCNC(=O)c1[nH]cnc1C(=O)Nc1ccccc1	.	.	56.7*	.	NadD inh conf=4.3
COc1ccc(Cl)cc1NC(=O)C(C)OC(=O)c1ccc(NS(=O)(=O)c2ccc3[nH]c(=O)[nH]c3c2)cc1 (centres undefined)	-34.0	-9.7	36.4*	-0.2	NadD inh conf=31.0
CC(C)(C)OC(=O)NCc1ccc(NC(=O)c2nc[nH]c2C(=O)N[C@@H](Cc2ccccc2)C(=O)OC(C)(C)C)cc1	-11.2	34.3	30.4*	-16.0	NadD inh conf=-1.7
Nc1c(C(=O)N/N=C/c2cccnc2)oc2nc(-c3ccco3)cc(-c3ccco3)c12	94.7*	-35.4	20.8	-7.9
N=c1c(C(=O)NCc2ccco2)cc2c(=O)n3ccccc3nc2n1Cc1ccccc1	49.7	-51.2	31.6*	-12.2	NadD inh conf=26.3
Nc1ccc2nc(-c3ccc(N)c(Cl)c3)[nH]c2c1	26.8	3.4	41.3*	-9.4	NadD inh conf=17.9
CC(C)C(=O)N1CCC1(C)C(=O)Nc1ccc(-n2cccc2)cc1 (centres undefined)	.	.	-2.5	.
Cc1cc2oc(=O)cc(CN3CCN(C/C=C/c4ccccc4)CC3)c2cc1O	15.5	23.9	5.6	-12.1
Cc1ccc(-n2c(Cc3cccn3C)nnc2SCC(=O)N2CCN(c3ccccc3)CC2)cc1	4.3	76.7*	0.9	1.7
Oc1ccc(C=Nc2ccc3ncccc3c2)c(O)c1	65.4*	9.5	.	-16.2
Cc1nc(NC(=O)c2ccco2)sc1-c1csc(Nc2ccc(Cl)cc2Cl)n1	-21.4	-18.6	52.7*	-16.3	NadD inh conf=27.6
Cc1ccc2c(Cl)c(C(=O)N/N=C/c3cccn3C)sc2c1	11.3	6.0	3.3	-0.8
Cc1cc(=O)n2[nH]c(-c3ccsc3-n3c(C)ccc3C)cc2n1	64.8*	33.4	30.9*	-10.1	NadD inh conf=16.4
COc1cc2c(cc1NC(=O)C(C)N1CCN(S(=O)(=O)c3ccccc3[N+](=O)[O-])CC1)oc1ccccc12 (centres undefined)	-23.5	21.4	37.6*	0.2	NadD inh conf=-0.6
CC(=O)Nc1ccc(Nc2cc(C)c3ccccc3n2)cc1	6.5	45.3	-0.3	-4.5
O=C(O/C(=C/c1ccccc1)C(F)(F)F)c1ccccc1	.	.	-0.2	.
O=C(Nc1ccc(N2CCCC2)cc1)c1cccc(-c2cc3ccccc3oc2=O)c1	32.0	11.9	57.2*	-15.4	NadD inh conf=6.2
CCCCc1ccc(S(=O)(=O)NC(=O)C2(C)CCN2C(=O)Cc2ccccc2)cc1 (centres undefined)	.	.	-0.7	.
O=C1NC(=S)SC1=C1CCCCCC1	14.5	83.6*	4.0	-18.6
